Sampled rows, rich in hits. Any-hit rate of the full collection: about 9.2%.
SMN2 splice enh = increases expression of the SMN2 splice variant; HEK293 SMN2-luciferase splicing reporter, luminescence, 30-36 h; Potency, µM (doses to about 46.1 µM), without a hit: at the top dose activity change, positive = activation, most hits filed as activators; actives 2.8% (n = 210,000); AID 1458; further: % of control where 0% means no effect; nearly all actives have a fitted effect of over 55% in size
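HEK293 cells carry an SMN2 […]–luciferase reporter in which exon 7 inclusion puts luciferase in frame. Cells were plated 10-12 h before compound addition, then incubated 30-36 h at 37C. ONE-Glo luminescence was read; sodium butyrate at 4.5 mM final served as control.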
ELG1 repair inh = blocks ELG1-dependent DNA repair in HEK293T cells | actives 2.3% (n = 330,000) | HEK293T ELG1-luciferase reporter, luminescence, 16 h; DNA damage induced by 5-fluorouridine | AID 504467 | Potency, µM (series often up to 46.1 µM), for the others: at the top dose activity change, negative = inhibition, usual class: inhibitors; further: on the % scale 0 is the no-effect control and ±100 the full control effect; nearly all actives have a fitted effect of over 55% in size
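Overnight (16 hr) co-exposure of 2,000 cells/well to 5-fluorouridine and compound at 37 °C preceded detection. Luciferase was quantified via ONE-Glo luminescence; loss of signal denotes inhibition.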
Rab9 prom act = activators of Rab9 promoter | Huh7 Rab9 promoter-luciferase reporter, luminescence, 24 h | Potency, µM (series often up to 9.22 µM), for inactives: at the top dose activation, negative = inhibition, most hits filed as activators | actives 2.8% (n = 320,000) | AID 485297; further: % of control where 0% means no effect; nearly all actives have a fitted effect of over 60% in size
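Luminescence read-out: Huh7 cells stably expressing Rab9-luciferase, treated 24 h with compound at 37 °C, then lysed with luciferase reagent for 10 min at ambient before reading.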
FLuc modulator = firefly luciferase modulation, counter-screen for miR-21 project; purified FLuc, Km substrates, luminescence inhibition; Potency, µM (series often up to 57.5 µM), without a hit: at the top dose activity change, negative = inhibition, actives largely listed as inhibitors; actives 6.9% (n = 360,000); AID 588342;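 further: plate controls were vehicle for no effect and reference inhibitor for full effect; nearly all actives have a fitted effect of over 55% in size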
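Purified P. pyralis luciferase, 10 nM final, with Km-level 10 uM D-luciferin and 10 uM ATP in 50 mM Tris acetate pH 7.5, 10 mM Mg acetate, 0.01% Tween-20, 0.05% BSA; 6-point qHTS titration about 60 µM downward; luminescence read.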
ELG1 genotox = inducers of genotoxicity in HEK293T ELG1-luciferase cells; actives 1.3% (n = 330,000); Potency, µM (titrated, usually from 46 µM), without a hit: at the highest dose activity change, positive = activation, hits mostly activators; HEK293T ELG1-luciferase reporter, luminescence, 16 h; further: % of control where 0% means no effect; nearly all actives have a fitted effect of over 60% in size
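HEK293T cells expressing luciferase-tagged ELG1 were treated with compound or DMSO for 16 hr at 37°C. Luciferase activity was then read after 30 min with ONE-Glo at room temperature; rising signal flags genetic stress.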
NPC1 prom act = activates the NPC1 promoter; actives 2.4% (n = 320,000); Huh7 NPC1 promoter luciferase reporter, 24 h; Potency, µM (doses to about 9.22 µM), without a hit: at the highest dose activation, usual class: activators; further: % of control where 0% means no effect; nearly all actives have a fitted effect of over 60% in size
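Cells: Huh7 expressing luciferase under the NPC1 promoter, 1500/well. Seeded 2 h, compound added, incubated 24 h at 37 °C. Luciferase reagent, 10 min ambient, then luminescence.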
The depositor's hits bear a star; ? = inconclusive; . = no result given; [ ] = dose if it differs, or a comment. The call rests on the fitted dose curve; in most records, active means well fitted curve in the direction sought with a large enough effect; inconclusive means small, poorly fitted or top-dose-only effect, or another doubt; inactive means no such curve, though single readings can be large; an effect the other way counts as inactive or inconclusive. Potency means the concentration at half of the fitted maximal effect.

SMILES	SMN2 splice enh	ELG1 repair inh	Rab9 prom act	FLuc modulator	ELG1 genotox	NPC1 prom act
Cc1cccn2cc(-c3cccc(NC(=O)c4cccs4)c3)nc12	18%	?	24%	4.8µM*	5%	13%
O=C(NC(=S)NNC(=O)c1cccs1)c1ccccc1	.	13%	-5%	-16%	?	0%
O=C(NNC(=S)Nc1ccccc1)c1cccs1	10µM*	?	1.6µM*	?	?	?
CCCOc1ccccc1C1NC(=O)NC(C)=C1C(=O)OCCOC (stereo not given)	?	6%	-6%	3%	2%	-4%
CCCCCCn1ccc(=N)cc1	-65%	3.7µM*	-23%	1%	-14%	-28%
O=C(/C=C/NNC(=O)c1ccc(Br)cc1)c1ccccc1	-12%	?	-3%	?	?	-3%
O=C(NCCCN1CCOCC1)c1cc(-c2ccc(Br)cc2)on1	-20%	?	-12%	?	0%	-1%
CCN(CC)S(=O)(=O)c1ccc2c(c1)nc(CCC(=O)Nc1ccc(N3CCOCC3)cc1)n2C	9%	-7%	1%	17µM*	-1%	0%
O=c1cnc2cnc(Oc3ccccc3)nc2n1C[C@H]1CCCO1	-15%	.	.	.	.	.
COCCn1c(C)cc(C2=NNC(=NC3CC3)SC2)c1C	-103%	5.2µM*	-37%	0.24µM*	-19%	-42%
O=C1/C(=C\c2cccs2)Sc2ccc3ccccc3c21	15%[1.84 µM]	?	20%	0.6µM*	3.7µM*	-3%
Cc1csc(SCC(=O)c2c(N)n(CC(C)C)c(=O)n(C)c2=O)n1	-60%	18µM*	-18%	-4%	-11%	1%
CCc1ccccc1NC(=O)c1cnc2scc(C)n2c1=O	?	?	29%	?	15%	21%
CCOc1cc(NC(=S)NCC2CCCO2)c(OCC)cc1NC(=O)c1ccc(F)cc1 (stereo not given)	.	13%	-6%	27µM*	-2%	-5%
O=C1C2C3C=CC(C3)C2C(=O)N1c1nc2ccccc2s1 (stereo not given)	-16%	28%	-5%	19µM*	0%	2%
O=C(Nc1cccc(S(=O)(=O)Nc2ccc(Cl)cc2)c1)c1ccccn1	.	-8%	-8%	-4%	-6%	-8%
CC(=O)c1ccc(NC(=O)CSc2nccn2Cc2ccco2)cc1	.	.	.	17µM*	.	.
CCn1c(C(=O)N2CCCC(C(=O)NCCCc3ccccc3)C2)cc2sccc21 (stereo not given)	-62%	21µM*	-2%	-11%	-10%	-2%
CCn1c(C(=O)N2CCCC(C(=O)O)C2)cc2sccc21 (stereo not given)	15%	-1%	-6%	-1%	0%	2%
CCC(=O)c1ccc(OCC(=O)Nc2nn3cnnc3s2)cc1	-3%	10%	1%	27µM*	7%	3%
CCC(=O)OCn1nnc2ccccc2c1=O	-43%	-7%	-4%	1%	3%	5%
COc1ccccc1C(=O)N/N=C/c1ccc(Cl)s1	?	?	17%	19µM*	7%	10%
COc1cc(/C=C2\Oc3cc(O)ccc3C2=O)ccc1O	.	?	4µM*	8.5µM*	23µM*	3.2µM*
O=C(N/N=C/c1ccc[nH]1)c1cc(-c2cccs2)nc2ccccc12	1%	?	-1%	15µM*	-15%	-5%
CCOC(=O)c1cc(-c2ccccc2)n(CCCC(=O)Nc2cc(C)ccc2OC)c1C	.	.	.	3%	.	.

Screens: PubChem BioAssay, National Center for Advancing Translational Sciences (NCATS)
